Reference: PubChem BioAssay (EPA / NIEHS)
The source made the active and inactive calls. The calls were made as follows: active = hit-call score of the fitted dose curve at least 0.9, where 1 is the maximum; inactive = score below 0.9.

How the values were obtained:
[1] = ATG_GLI_CIS: Attagene CIS-FACTORIAL HepG2 Assay for human Zinc Finger Protein GLI1 (AID 2282945); conditions: HepG2, Attagene cis-factorial reporter mRNA, GLI element; actives raise or lower the signal
In short: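 HepG2 cells transiently transfected with cis-promoter multiplexed reporter units report endogenous transcription factor activity. After 24 h chemical exposure, reporter mRNA was quantified by RT-PCR, 6-FAM labelling, HpaI digestion and capillary electrophoresis, with bidirectional fitting against DMSO.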

[2] = target: Bile acid receptor (Homo sapiens) (UniProt Q96RI1); assay: ATG_IR1_CIS: Attagene CIS-FACTORIAL HepG2 Assay for human Nuclear Receptor Subfamily 1 Group H Member 4 (NR1H4), IR1 submotif (AID 2282946); conditions: IR1 reporter transcription, actives raise or lower the signal
In short: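 Transient MRTU transfection, HepG2; 24 h dosing; RNA → RT-PCR → 6-FAM primer extension → HpaI digest → capillary electrophoresis fluorescence. Gain/loss of signal fitted relative to DMSO.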

[3] = ATG_GRE_CIS: Attagene CIS-FACTORIAL HepG2 Assay for human Glucocorticoid Response Elements (GRE) (AID 2282947); conditions: HepG2 GRE cis-reporter, Attagene multiplex mRNA; actives raise or lower the signal
In short: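 HepG2 cells transiently transfected with multiple cis-promoter reporter units measure endogenous TF activity; 24 h compound exposure. Reporter mRNA quantified by RT-PCR, FAM labelling, HpaI digestion and capillary electrophoresis; bidirectional fit vs DMSO baseline.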

[4] = ATG_ISRE_CIS: Attagene CIS-FACTORIAL HepG2 Assay for human Interferon Regulatory Factor 1 (IRF1) binding to an Interferon-Stimulated Response Element (ISRE) (AID 2282948); conditions: HepG2 ISRE cis-reporter (Attagene), mRNA transcription readout; actives raise or lower the signal
In short: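 Transfected HepG2 (multiple reporter transcription units, cis elements) dosed 24 h. RNA → oligo(dT) RT → PCR → 6-FAM primer extension → HpaI → CE. DMSO = negative control/baseline.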

[5] = ATG_M_32_CIS: Attagene CIS-FACTORIAL HepG2 Assay for M32 Transcription Factor (Internal Marker) (AID 2282949); conditions: HepG2 Attagene cis-factorial M32 reporter, mRNA; actives raise or lower the signal;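 also: background control marker of the multiplexed CIS panel rather than a real target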
In short: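 Following 24 h chemical exposure of HepG2 cells transiently expressing cis-promoter reporter constructs, reporter transcript levels were determined by RT-PCR with fluorescent labelling and capillary electrophoresis, then fitted bidirectionally against DMSO.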

[6] = ATG_M_06_CIS: Attagene CIS-FACTORIAL HepG2 Assay for M06 Transcription Factor (Internal Marker) (AID 2282950); conditions: HepG2 Attagene CIS-FACTORIAL M06 internal marker reporter; actives raise or lower the signal
In short: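 Measured 24 h post-dosing in transiently transfected HepG2 cells, this internal-marker endpoint reports reporter mRNA via RT-PCR with fluorescent primer extension and capillary electrophoresis. DMSO served as negative control and baseline for bidirectional fitting.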

[7] = target: Hypoxia-inducible factor 1-alpha (Homo sapiens) (UniProt Q16665); assay: ATG_HIF1a_CIS: Attagene CIS-FACTORIAL HepG2 Assay for human Hypoxia Inducible Factor 1 (HIF1A) (AID 2282951); conditions: HepG2 Attagene cis-factorial HIF1a reporter transcription; actives raise or lower the signal
In short: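 RT-PCR/capillary electrophoresis fluorescence readout of reporter transcripts from endogenous-TF-driven cis elements in transfected HepG2 cells, 24 h exposure; activity fitted in both directions against DMSO controls.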

[8] = target: Hepatocyte nuclear factor 6 (Homo sapiens) (UniProt Q9UBC0); assay: ATG_HNF6_CIS: Attagene CIS-FACTORIAL HepG2 Assay for human Hepatocyte Nuclear Factor 6 (HNF6) (AID 2282952); conditions: HepG2 Attagene cis-factorial HNF6 reporter transcription; actives raise or lower the signal
In short: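 Multiplexed mRNA reporter assay in transfected HepG2; 24 h dosing; RT-PCR plus capillary electrophoresis fluorescence; DMSO-referenced bidirectional curve fitting.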

[9] = target: Heat shock factor protein 1 (Homo sapiens) (UniProt Q00613); assay: ATG_HSE_CIS: Attagene CIS-FACTORIAL HepG2 Assay for human Heat Shock Transcription Factor 1 (HSE) (AID 2282953); conditions: HepG2 HSE cis-reporter, Attagene RNA transcription; actives raise or lower the signal
In short: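 Reporter mRNA induction in HepG2 is measured 24 h after dosing, using transiently transfected multiplexed cis-regulated reporter units. Signal comes from capillary electrophoresis of labelled RT-PCR products, with DMSO as negative control.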

[10] = ATG_MRE_CIS: Attagene CIS-FACTORIAL HepG2 Assay for human Metal Responsive Element (MRE) (AID 2282954); conditions: HepG2 MRE cis-reporter transcription, Attagene multiplex; actives raise or lower the signal
In short: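 HepG2 cells transiently transfected with multiple cis-element reporter units measure endogenous MTF1-driven transcription. After 24 h compound exposure, reporter mRNA is quantified by RT-PCR with 6-FAM labelling, HpaI digestion and capillary electrophoresis; bidirectional fits versus DMSO.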

[11] = ATG_PBREM_CIS: Attagene CIS-FACTORIAL HepG2 Assay for human Phenobarbital-responsive Enhancer Module (PBREM) (AID 2282955); conditions: HepG2 PBREM cis-reporter, Attagene multiplexed transcription; actives raise or lower the signal
In short: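 Reporter mRNA read by RT-PCR, 6-FAM primer extension, HpaI digestion and capillary electrophoresis. Transfected HepG2 cells, 24 h compound exposure. Gain or loss of signal fitted bidirectionally relative to DMSO baseline.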

[12] = ATG_PXRE_CIS: Attagene CIS-FACTORIAL HepG2 Assay for human Pregnane X Receptor Element (PXRE) (AID 2282957); conditions: HepG2 Attagene CIS-FACTORIAL PXRE reporter, mRNA; actives raise or lower the signal
In short: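 Cells: HepG2, transiently transfected reporter units under cis promoter control. Exposure: 24 h. Detection: reporter mRNA via RT-PCR/CE fluorescence; bidirectional fitting, DMSO-referenced.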

[13] = ATG_PPRE_CIS: Attagene CIS-FACTORIAL HepG2 Assay for human Peroxisome Proliferator-activated Response Element (PPRE) (AID 2282958); conditions: HepG2 PPRE cis-element reporter, Attagene transcription factor profiling; actives raise or lower the signal
In short: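 Read-out: fluorescent reporter mRNA fragments resolved by capillary electrophoresis after RT-PCR. HepG2 cells carried transiently transfected PPRE-driven cis reporter constructs and were dosed for 24 h; gain or loss of signal fitted relative to DMSO.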

[14] = ATG_RORE_CIS: Attagene CIS-FACTORIAL HepG2 Assay for human RAR-related Orphan Receptor Element (RORE) (AID 2282959); conditions: HepG2 Attagene cis-factorial RORE reporter, mRNA; actives raise or lower the signal
In short: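 Readout: fluorescent reporter mRNA by RT-PCR plus capillary electrophoresis, 24 h after dosing transfected HepG2 cells. Endogenous transcription factor activity on a cis promoter element is measured. Gain or loss of signal fitted against DMSO.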

[15] = ATG_Sox_CIS: Attagene CIS-FACTORIAL HepG2 Assay for human SRY-box transcription factor (SOX) (AID 2282960); conditions: HepG2 Attagene cis-factorial SOX reporter, mRNA; actives raise or lower the signal
In short: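 Read-out: fluorescent RT-PCR products of SOX1-linked reporter transcripts resolved by capillary electrophoresis, fitted bidirectionally against DMSO. Transiently transfected HepG2 cells, 24 h after chemical exposure, endogenous transcription factor activity.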

[16] = target: Transcription factor Sp1 (Homo sapiens) (UniProt P08047); assay: ATG_Sp1_CIS: Attagene CIS-FACTORIAL HepG2 Assay for human Specificity Protein 1 (Sp1) (AID 2282961); conditions: HepG2 Sp1 cis-reporter transcription, actives raise or lower the signal
In short: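 Read-out: fluorescence of 6-FAM-labeled, HpaI-digested RT-PCR products separated by capillary electrophoresis. HepG2 cells carried transfected cis-element reporter units and were exposed to chemicals for 24 h; gain or loss of signal fitted relative to DMSO.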

[17] = ATG_SREBP_CIS: Attagene CIS-FACTORIAL HepG2 Assay for human Sterol Regulatory Element Binding (SREBP) (AID 2282962); conditions: HepG2 Attagene cis-factorial SREBP reporter, mRNA; actives raise or lower the signal
In short: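 Transfected HepG2 (cis-regulated reporter library, endogenous TFs) → compound 24 h → total RNA → oligo(dT) RT → reporter-specific PCR → FAM primer extension, HpaI cut → CE fluorescence. Fit bidirectional vs DMSO.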

[18] = target: Signal transducer and activator of transcription 3 (Homo sapiens) (UniProt P40763); assay: ATG_STAT3_CIS: Attagene CIS-FACTORIAL HepG2 Assay for human Signal Transducer and Activator of Transcription 3 (STAT3) (AID 2282963); conditions: HepG2, Attagene cis-factorial STAT3 reporter transcription; actives raise or lower the signal
In short: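 HepG2 cells transiently transfected with cis-element-driven multiple reporter transcription units; after 24 h chemical exposure, reporter mRNA measured by RT-PCR, 6-FAM primer-extension labelling, HpaI digestion and capillary electrophoresis. Bidirectional fitting versus DMSO baseline.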

[19] = target: Paired box protein Pax-6 (Homo sapiens) (UniProt P26367); assay: ATG_Pax6_CIS: Attagene CIS-FACTORIAL HepG2 Assay for human Paired Box 6 (PAX6) (AID 2282956); conditions: HepG2 CIS-FACTORIAL PAX6 reporter transcription, RNA readout; actives raise or lower the signal
In short: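 Transient MRTU transfection of HepG2 → compound exposure 24 h → TriZol RNA, oligo(dT) RT → PCR, 6-FAM primer extension, HpaI cut → capillary electrophoresis; activity fitted both directions against DMSO.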

[20] = ATG_TA_CIS: Attagene CIS-FACTORIAL HepG2 Assay for human TA Basal Promoter (AID 2282964); conditions: HepG2 Attagene CIS-factorial TA basal promoter reporter; actives raise or lower the signal
In short: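 Cis-factorial format in HepG2: reporters report endogenous factors, not chimeric Gal4 fusions. After 24 h treatment, reporter transcripts were measured by RT-PCR-capillary electrophoresis fluorescence, analysed bidirectionally versus DMSO.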

Measured: outcome

Sequence of Hepatocyte nuclear factor 6 (Homo sapiens) (Q9UBC0 whole entry, looked up): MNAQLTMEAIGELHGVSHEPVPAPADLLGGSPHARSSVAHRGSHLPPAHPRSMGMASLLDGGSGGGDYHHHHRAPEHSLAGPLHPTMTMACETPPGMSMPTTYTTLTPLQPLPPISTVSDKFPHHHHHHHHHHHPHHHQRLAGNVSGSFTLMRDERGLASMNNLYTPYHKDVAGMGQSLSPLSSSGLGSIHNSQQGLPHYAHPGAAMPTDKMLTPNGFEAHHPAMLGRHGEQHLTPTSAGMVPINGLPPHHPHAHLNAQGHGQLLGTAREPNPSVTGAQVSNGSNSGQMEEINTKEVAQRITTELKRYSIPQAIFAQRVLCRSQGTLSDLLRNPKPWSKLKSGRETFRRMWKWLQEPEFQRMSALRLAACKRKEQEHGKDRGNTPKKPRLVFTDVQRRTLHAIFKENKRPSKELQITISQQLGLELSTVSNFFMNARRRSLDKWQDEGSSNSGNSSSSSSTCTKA
Sequence of Transcription factor Sp1 (Homo sapiens) (P08047 whole entry, looked up): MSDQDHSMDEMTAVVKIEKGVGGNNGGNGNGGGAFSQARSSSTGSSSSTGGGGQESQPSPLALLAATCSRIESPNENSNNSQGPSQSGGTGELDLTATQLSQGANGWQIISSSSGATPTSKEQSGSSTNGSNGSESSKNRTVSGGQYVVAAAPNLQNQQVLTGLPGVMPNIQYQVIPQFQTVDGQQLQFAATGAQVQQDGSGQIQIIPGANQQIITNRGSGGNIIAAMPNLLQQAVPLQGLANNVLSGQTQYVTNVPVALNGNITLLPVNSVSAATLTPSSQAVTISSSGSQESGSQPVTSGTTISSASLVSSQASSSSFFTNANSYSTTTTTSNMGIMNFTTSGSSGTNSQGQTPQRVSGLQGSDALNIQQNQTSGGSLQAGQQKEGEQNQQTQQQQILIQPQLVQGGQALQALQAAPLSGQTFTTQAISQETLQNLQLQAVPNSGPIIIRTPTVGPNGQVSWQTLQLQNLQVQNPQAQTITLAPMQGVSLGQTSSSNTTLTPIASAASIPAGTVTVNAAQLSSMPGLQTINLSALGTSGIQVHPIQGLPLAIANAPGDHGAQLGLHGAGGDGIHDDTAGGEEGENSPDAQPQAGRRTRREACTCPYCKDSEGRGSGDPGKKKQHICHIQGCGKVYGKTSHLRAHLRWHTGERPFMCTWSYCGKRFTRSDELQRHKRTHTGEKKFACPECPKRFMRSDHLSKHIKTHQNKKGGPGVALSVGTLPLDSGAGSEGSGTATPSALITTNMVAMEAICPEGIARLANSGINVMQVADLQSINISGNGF
Sequence of Heat shock factor protein 1 (Homo sapiens) (Q00613 whole entry, looked up): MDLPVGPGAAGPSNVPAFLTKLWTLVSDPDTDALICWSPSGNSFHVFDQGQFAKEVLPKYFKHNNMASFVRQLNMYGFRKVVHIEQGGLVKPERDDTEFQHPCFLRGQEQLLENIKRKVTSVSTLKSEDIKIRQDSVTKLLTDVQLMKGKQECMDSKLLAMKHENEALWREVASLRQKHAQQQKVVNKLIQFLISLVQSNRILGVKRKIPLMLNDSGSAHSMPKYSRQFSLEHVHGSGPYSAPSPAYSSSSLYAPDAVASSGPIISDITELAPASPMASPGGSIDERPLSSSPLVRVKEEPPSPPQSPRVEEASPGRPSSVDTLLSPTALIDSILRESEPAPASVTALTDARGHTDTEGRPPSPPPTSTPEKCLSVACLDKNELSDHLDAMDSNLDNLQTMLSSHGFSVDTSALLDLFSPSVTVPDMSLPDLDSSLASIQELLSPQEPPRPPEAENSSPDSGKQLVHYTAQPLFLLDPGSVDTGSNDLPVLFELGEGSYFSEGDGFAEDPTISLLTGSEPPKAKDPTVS
Sequence of Hypoxia-inducible factor 1-alpha (Homo sapiens) (Q16665 whole entry, looked up): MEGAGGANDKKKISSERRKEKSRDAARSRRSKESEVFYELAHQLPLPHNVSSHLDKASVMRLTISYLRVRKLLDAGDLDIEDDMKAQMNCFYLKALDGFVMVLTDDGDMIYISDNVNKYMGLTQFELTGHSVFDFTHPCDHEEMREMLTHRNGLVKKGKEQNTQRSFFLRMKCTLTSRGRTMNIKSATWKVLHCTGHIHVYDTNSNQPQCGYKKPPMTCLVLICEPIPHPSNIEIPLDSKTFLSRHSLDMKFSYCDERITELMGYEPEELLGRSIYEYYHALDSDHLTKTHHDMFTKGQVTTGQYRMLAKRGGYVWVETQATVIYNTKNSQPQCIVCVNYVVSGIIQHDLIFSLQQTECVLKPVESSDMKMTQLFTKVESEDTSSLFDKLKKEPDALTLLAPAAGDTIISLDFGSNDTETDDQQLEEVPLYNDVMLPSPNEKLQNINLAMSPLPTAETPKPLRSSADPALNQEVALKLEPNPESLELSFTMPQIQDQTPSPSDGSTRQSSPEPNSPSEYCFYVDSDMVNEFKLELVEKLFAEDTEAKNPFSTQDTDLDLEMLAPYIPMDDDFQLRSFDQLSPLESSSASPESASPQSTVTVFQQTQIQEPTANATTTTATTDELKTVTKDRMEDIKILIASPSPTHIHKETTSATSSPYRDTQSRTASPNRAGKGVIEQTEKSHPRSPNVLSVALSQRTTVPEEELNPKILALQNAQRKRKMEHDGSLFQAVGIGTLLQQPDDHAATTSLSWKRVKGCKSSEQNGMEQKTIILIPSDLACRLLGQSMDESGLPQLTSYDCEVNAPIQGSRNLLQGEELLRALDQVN
Sequence of Paired box protein Pax-6 (Homo sapiens) (P26367 whole entry, looked up): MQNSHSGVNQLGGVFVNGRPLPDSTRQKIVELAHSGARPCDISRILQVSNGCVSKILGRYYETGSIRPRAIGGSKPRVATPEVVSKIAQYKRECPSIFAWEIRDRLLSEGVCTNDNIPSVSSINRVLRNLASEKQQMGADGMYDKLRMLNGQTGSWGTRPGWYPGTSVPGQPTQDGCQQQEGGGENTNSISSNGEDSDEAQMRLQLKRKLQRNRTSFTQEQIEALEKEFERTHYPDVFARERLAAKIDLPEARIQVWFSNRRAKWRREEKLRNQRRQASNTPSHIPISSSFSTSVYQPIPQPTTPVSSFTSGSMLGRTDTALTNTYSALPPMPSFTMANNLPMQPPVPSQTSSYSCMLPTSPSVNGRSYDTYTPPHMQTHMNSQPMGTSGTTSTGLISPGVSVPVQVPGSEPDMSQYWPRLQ
Sequence of Bile acid receptor (Homo sapiens) (Q96RI1 whole entry, looked up): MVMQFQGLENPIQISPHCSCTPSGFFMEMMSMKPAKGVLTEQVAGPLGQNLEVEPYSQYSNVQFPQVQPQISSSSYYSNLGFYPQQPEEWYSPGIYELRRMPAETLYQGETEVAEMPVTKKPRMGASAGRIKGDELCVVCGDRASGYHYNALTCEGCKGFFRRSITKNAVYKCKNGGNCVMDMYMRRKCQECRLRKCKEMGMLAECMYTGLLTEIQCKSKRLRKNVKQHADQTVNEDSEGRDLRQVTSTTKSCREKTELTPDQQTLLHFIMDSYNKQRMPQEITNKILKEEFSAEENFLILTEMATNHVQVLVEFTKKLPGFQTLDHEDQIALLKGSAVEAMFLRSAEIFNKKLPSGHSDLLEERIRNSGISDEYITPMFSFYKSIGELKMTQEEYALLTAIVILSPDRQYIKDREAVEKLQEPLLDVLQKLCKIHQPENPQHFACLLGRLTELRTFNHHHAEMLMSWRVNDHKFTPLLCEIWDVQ
Sequence of Signal transducer and activator of transcription 3 (Homo sapiens) (P40763 whole entry, looked up): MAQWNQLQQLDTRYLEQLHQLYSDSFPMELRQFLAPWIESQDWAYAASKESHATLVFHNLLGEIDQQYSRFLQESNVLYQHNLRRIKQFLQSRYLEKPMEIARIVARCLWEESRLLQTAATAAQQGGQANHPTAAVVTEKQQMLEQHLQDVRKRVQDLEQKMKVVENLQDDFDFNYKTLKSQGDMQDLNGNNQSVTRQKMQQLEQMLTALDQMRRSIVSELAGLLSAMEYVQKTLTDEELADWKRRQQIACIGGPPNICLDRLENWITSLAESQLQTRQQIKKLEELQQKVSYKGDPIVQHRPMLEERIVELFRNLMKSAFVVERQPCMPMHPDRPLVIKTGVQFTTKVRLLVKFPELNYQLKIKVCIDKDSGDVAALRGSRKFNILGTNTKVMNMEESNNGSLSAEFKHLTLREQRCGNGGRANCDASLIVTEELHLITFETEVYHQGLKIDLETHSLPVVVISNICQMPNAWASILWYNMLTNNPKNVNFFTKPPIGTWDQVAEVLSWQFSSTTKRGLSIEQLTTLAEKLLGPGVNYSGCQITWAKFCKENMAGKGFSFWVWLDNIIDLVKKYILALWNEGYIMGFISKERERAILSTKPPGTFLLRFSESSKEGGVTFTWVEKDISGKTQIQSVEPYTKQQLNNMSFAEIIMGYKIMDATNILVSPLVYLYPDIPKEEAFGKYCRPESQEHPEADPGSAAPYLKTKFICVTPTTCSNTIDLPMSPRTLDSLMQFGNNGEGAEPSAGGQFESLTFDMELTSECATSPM

CC(=O)C=O
not listed: [19] | [20]
inactive: all other assays above

NC(=O)C(F)(F)C(F)(F)C(F)(F)C(F)(F)C(N)=O
inactive: all assays above

FC(F)(F)C(F)(F)C(F)(F)CC1CO1 (configuration not stated)
inactive: all assays above

C=C(C)CCCC
inactive: all assays above

CCC(C)CO (configuration not stated)
inactive: all assays above

O=C=NCc1cccc(CN=C=O)c1
not listed: [20]
inactive: all other assays above

NC(O)(C(F)(F)F)C(F)(F)F
inactive: all assays above
